DAX1 inh-1 – inhibits human nuclear receptor DAX1 | P51843 | HEK293 Gal4-DAX1 luciferase reporter, luminescence | inhibition, % at 6.75 µM | 0.99% of 340,000 active | AID 504766;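 active = inhibition above the mean over all tested compounds plus 3 SD, cut at about 4.2% in these data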;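 also: inhibition shows as a rise in luminescence from relieved DAX1 repression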
Target sequence (P51843 207-470 limits assumed): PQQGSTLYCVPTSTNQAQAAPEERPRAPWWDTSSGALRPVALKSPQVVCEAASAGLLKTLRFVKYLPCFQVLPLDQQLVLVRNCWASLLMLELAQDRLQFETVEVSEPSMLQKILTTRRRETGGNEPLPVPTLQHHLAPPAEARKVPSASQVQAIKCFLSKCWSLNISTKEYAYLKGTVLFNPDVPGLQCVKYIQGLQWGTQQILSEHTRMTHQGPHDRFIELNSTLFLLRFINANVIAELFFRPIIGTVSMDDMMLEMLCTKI
hgDAF-12 ag – agonists of H. glycines DAF-12 nuclear receptor. HEK293 GAL4-hgDAF12 UAS-luciferase reporter, agonist luminescence; normalized to butyrate control. activation, % at 6.8 µM. 1.8% of 370,000 active;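 active = activation above a cutoff set at the mean of all screened compounds plus 3 SD, cut at about 10% in these data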
ssDAF-12 act – activates DAF-12 receptor from parasite S. stercoralis | HEK293 ssDAF-12/GRIP1 lit1-tk-luc reporter, luminescence; % of 3 µM dafachronic acid response | activation, % at 6.8 µM | 1% of 370,000 active | AID 652126;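 active = activation above the mean over all tested compounds plus 3 SD, cut at about 0.9% in these data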
DAX1 inh-2 – DAX1 (NR0B1) inhibition, primary screen; HEK293T StAR-luciferase reporter, SF-1/DAX-1 repression relief; inhibition, % at 6.8 µM; AID 652010; 1.1% of 370,000 active;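 active = inhibition above the mean over all tested compounds plus 3 SD, cut at about 3.6% in these data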;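 also: higher inhibition means more luminescence from relief of DAX-1 repression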
hcDAF12 agonist – H. contortus DAF-12 activation, primary screen | HEK293 hcDAF-12 lit1-tk-luc reporter, luminescence; 0% DMSO, 100% Δ7-dafachronic acid | activation, % at 6.8 µM | 1.4% of 370,000 active | AID 652067;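 active = activation above the mean of all tested compounds plus 3 SD, cut at about 5.5% in these data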
SMARCA2 act – increases SMARCA2 function in MMTV reporter cells; MG213 cells, MMTV-luciferase reporter, dexamethasone, overnight; activation, % at 9.1 µM; 1% of 370,000 active; in the data active = activation above about 7.8%
DAX1 inh confirm – NR0B1 (human) inhibition, confirmation. 87% of 2,400 active. shares compounds with DAX1 inh-2. HEK293T StAR-promoter luciferase reporter, SF-1/DAX-1 repression. inhibition, % at 6.8 µM;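 active = inhibition above the average of every tested compound plus 3 SD, cut at about 3.8% in these data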;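 also: active compounds raise luminescence by relieving repression of the StAR reporter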
SF1 AF2mut Luc – counter-screen for DAX1 inhibitors: nonselective inhibitors with SF-1 AF2 mutant | shares compounds with DAX1 inh-2 | HEK293 StAR-luciferase, luminescence | inhibition, % at 6.8 µM | 78% of 2,400 active | AID 652136;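 active = inhibition above the mean of all tested compounds plus 3 SD, cut at about 3% in these data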
Hits are given with their value; - = inactive; . = no result shown. Most compounds without a hit are left out; they make up all but 4.8% or so of the library.

SMILES	DAX1 inh-1	hgDAF-12 ag	ssDAF-12 act	DAX1 inh-2	hcDAF12 agonist	SMARCA2 act	DAX1 inh confirm	SF1 AF2mut Luc
O=c1[nH]c(N/N=C\c2ccc3c(c2)OCO3)nc2ccccc12	-	13	-	4.9	-	-	6.5	3.3
CCOc1ncccc1C(=O)NNC(=O)CSc1ccc(Cl)cc1	-	-	-	-	-	-	.	.
O=C(O)C1CCCN(C(=O)/C=C/c2ccccc2)CC1 (configuration not stated)	.	-	-	-	-	-	.	.
CC(Nc1nc(-c2ccccc2)nc2ccccc12)c1ccccc1 (configuration not stated)	-	-	-	4.7	-	-	7.3	-
CCOc1cccc(C2C(C(=O)c3ccc(C)o3)=C(O)C(=O)N2c2nnc(C)s2)c1 (configuration not stated)	-	-	-	6.5	-	-	6.0	3.8
O=C1Nc2ccccc2N(C(=O)c2ccc(-c3ccccc3)cc2)C1c1nc2ccccc2[nH]1 (configuration not stated)	.	26	-	20	9.1	-	8.2	4.8
C/C(CC(=O)Nc1cccc(Cl)c1Cl)=N\NC(=O)C(=O)NC1CCCCC1	-	-	-	-	-	-	.	.
N#CC1(NC(=O)CSc2nnc(COc3ccccc3F)n2N)CCCCC1	-	-	-	-	-	-	.	.
Cc1ccn2c(Cc3ccccc3)c(-c3ccccc3)nc2c1	-	11	-	5.5	-	-	-	-
CCc1ccc(OCC(=O)O/N=C(\N)c2ccncc2)c(Br)c1	-	12	-	7.6	-	-	7.0	4.8
COc1cccc(C(NC(C)=O)c2nc(-c3ccc(F)cc3OC)cs2)c1 (configuration not stated)	.	-	-	5.8	-	-	6.6	3.3
CC(O)/C=C/c1ccc2ccccc2n1 (configuration not stated)	-	-	-	-	-	-	.	.
CC1(C(=O)NS(=O)(=O)c2ccccc2)CCN1C(=O)Cc1cccs1 (configuration not stated)	.	-	-	-	-	-	.	.
Cc1ccc(SCCC(=O)N(C)C)cc1	-	-	-	-	-	-	.	.
CC1(C2CC2)NC(=O)N(CC(=O)N2CCN(c3ccccc3)CC2)C1=O (configuration not stated)	-	-	-	6.7	-	-	-	-
CCCn1nnc(NC(=O)c2cccc(OCC)c2)n1	-	-	-	-	-	-	.	.
COc1ccc(S(N)(=O)=O)cc1C(=O)OCC(=O)N1c2ccccc2NC(=O)C1(C)C	-	-	-	-	-	-	.	.
Cn1c2ccccc2c(=O)c2c(=O)n(-c3ccc(F)cc3)c(-c3cccs3)nc21	-	-	-	-	-	-	.	.
O=C(Nc1ccc(F)cc1F)c1ccc2ncsc2c1	-	-	-	4.9	-	-	-	-
CC1(C)CC(=O)C(CCCN2C(=O)c3ccccc3C2=O)C(=O)C1	-	-	-	-	-	-	.	.
O=C(O)c1ccccc1NN=Cc1ccccc1	4.5	-	-	5.6	-	-	9.3	5.9
CC(C)(C)OC(=O)N1CCC(C(=O)Nc2ccc3c(c2)CCC3)CC1	-	12	-	4.7	-	-	4.7	-
COc1ccc(CC(=O)O/N=C(\N)c2ccc(Br)cc2)cc1OC	-	-	-	-	-	-	.	.
CCN(C(=O)CSc1ncccn1)c1c(N)n(Cc2ccccc2)c(=O)[nH]c1=O	-	-	-	4.7	-	-	-	-
CC(C)Sc1nnc(NC(=O)c2ccc3c(c2)OCO3)s1	-	-	-	5.3	-	-	7.7	4.4
COc1nc(-c2ccccc2)cc(-c2ccccc2)n1	-	-	-	-	-	-	.	.
CSc1nc2c(c(=O)[nH]1)C(c1ccc(F)cc1)CC(=O)N2 (configuration not stated)	-	-	-	-	-	-	.	.
O=C(c1cc(COc2ccc(F)cc2Cl)on1)N1CC2C[C@@H]3CC1C[C@H](C2)C3	-	13	-	5.7	-	-	5.8	-

Screening results (PubChem BioAssay)
